NS1 function inh = influenza NS1 inhibition; Potency, µM (highest dose often 46.1 µM), inactives show at the top dose activity, positive = more growth; 0.4% of 270,000 active; calls by dose curve; also: potency is read from the fitted curve at half-maximal effect; actives are rising curves; nearly all actives have a fitted effect of over 50% in size
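Growth recovery, yeast-based: influenza A NS1 expressed in S. cerevisiae causes slow growth, and suppressors are detected by OD600. The parent strain without NS1 is used as positive control.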
Pf growth 96h = inhibits malaria parasite growth, 96 h; AID 504834; Potency, µM (highest dose often 28.7 µM), for the others: at the highest dose activity change, negative = inhibition, usual class: inhibitors; 6.9% of 320,000 active; P. falciparum luciferase reporter growth, 96 h; also: potency is read from the fitted curve at half-maximal effect; % is scaled to controls: 0 for no effect and ±100 for the full control effect
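P. falciparum expressing integrated firefly luciferase grown in erythrocytes (2% hematocrit, 0.05% parasitemia final) with compounds for 96 hours at 37 C, 5% CO2. Growth inhibition read as loss of luminescence after adding luciferase detection reagent.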
Shiga inhibitor = Shiga toxin inhibition; inhibition, % at 38.7 µM; 9.2% of 290,000 active; Vero cells, Shiga toxin protein synthesis inhibition reporter; in the data active = inhibition mostly above about 28%, no sharp cut-off; inactive = mostly below about 43%; also: 0% is about no effect
Cycloheximide cs = counter-screen for Shiga toxin inhibitors: cycloheximide protein synthesis inhibition; cell reporter, cycloheximide protein synthesis inhibition counterscreen; max response, %; 12% of 300,000 active; AID 2314; in the data active = max response mostly above about 13%, no sharp cut-off; inactive = mostly below about 14%; also: read at 38.3 µM for the half of the compounds with a filed dose; 0% is about no effect
Pf growth 48h = inhibits P. falciparum growth in the first generation, 48 h. P. falciparum luciferase growth in erythrocytes, 48 h. Potency, µM (top dose mostly 28.7 µM), inactives show at the top dose activity change, negative = inhibition, most hits filed as inhibitors. 5.9% of 310,000 active; also: potency is read from the fitted curve at half-maximal effect; % is scaled to controls: 0 for no effect and ±100 for the full control effect
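Erythrocytes infected with P. falciparum carrying an integrated firefly luciferase reporter (2% hematocrit, 0.1% parasitemia final) were exposed to compounds in RPMI 1640 with 0.5% Albumax at 37 C, 5% CO2. Growth inhibition was scored as reduced luminescence.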
Giardia FBPA inh = Giardia lamblia aldolase inhibition. A8B2U2. purified Giardia FBPA. Potency, µM (doses to about 59.6 µM), for inactives: at the top dose activity, negative = inhibition, actives largely listed as inhibitors. 0.71% of 290,000 active. AID 2451; also: potency is read from the fitted curve at half-maximal effect; % is scaled to controls: 0 for no effect and ±100 for the full control effect; nearly all actives have a fitted effect of over 55% in size
Target sequence (A8B2U2 whole entry, looked up): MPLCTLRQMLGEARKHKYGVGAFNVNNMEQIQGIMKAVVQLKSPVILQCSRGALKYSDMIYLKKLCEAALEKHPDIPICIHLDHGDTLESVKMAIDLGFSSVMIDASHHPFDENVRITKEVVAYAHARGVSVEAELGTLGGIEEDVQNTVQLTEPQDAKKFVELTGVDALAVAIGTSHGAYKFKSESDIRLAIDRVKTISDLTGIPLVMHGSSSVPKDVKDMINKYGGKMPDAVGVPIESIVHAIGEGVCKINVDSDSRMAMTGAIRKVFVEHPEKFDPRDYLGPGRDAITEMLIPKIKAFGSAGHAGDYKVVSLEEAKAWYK
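40 nM FBPA preincubated 10 min at RT with compound (up to 57.5 uM final), then substrate plus GAPDH/TPI/NAD/arsenate coupling and diaphorase/resazurin added. Fluorescence read after 20 min at RT, 525/598 nm.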
Numbers without * were called inactive; i = inactive; ? = inconclusive; / = no result shown; [ ] = another dose, or the depositor's remark. Hits are enriched below; roughly 21% of the tested compounds scored in any of these assays. Unless noted, calls follow the shape of the dose curve; as a rule, active = well fitted curve in the direction sought with a large enough effect; inconclusive = small, poorly fitted or top-dose-only effect, or another doubt; inactive = no such curve, though single readings can be large; an effect the other way counts as inactive or inconclusive.

SMILES	NS1 function inh	Pf growth 96h	Shiga inhibitor	Cycloheximide cs	Pf growth 48h	Giardia FBPA inh
CCOC(=O)/C=C1/N(C)c2ccccc2C1(C)C	-8%	38%	-8	-1	76%	-5%
Fc1ccccc1-c1nc(-c2ccccc2)no1	4%	23%	68*	40*	i	4%
Cc1ccc(NC(=O)C2C3/C=C\CCCCC32)cc1 (stereo not given)	14%	?	18	12*	90%	-4%
O=C(c1cc(-c2ccccc2Cl)nc2ccccc12)N1CCN(c2ccccc2O)CC1	/	4.1µM*	/	/	9.3µM*	/
COc1ccc(NC(=O)CSc2nccn2C)cc1S(N)(=O)=O	/	6%	-2	-7	2%	2%
O=C(c1ccc(Br)o1)N1CCC(Cc2ccccc2)CC1	-67%	-17%	5	11	13µM*	4%
CCSc1nnc(SCC(=O)c2c(N)n(C)c(=O)n(C)c2=O)s1	/	4.1µM*	/	/	?	/
O=C(c1cc(-c2ccccc2Cl)nc2ccccc12)N1CCC1	/	-7%	/	/	-11%	/
COc1cc(/C=C/c2nc3ccccc3c(=O)[nH]2)ccc1OC(F)F	-1%	101%	47	29*	/	10%
O=c1c(-c2nc3ccccc3s2)cccn1Cc1ccccc1	-5%	197%	102*	51*	300%	-2%
O=C(CS(=O)(=O)c1ccccc1)Nc1ccccn1	0%	24%	-20	-3	20%	2%
O=C(COc1ccc([N+](=O)[O-])cc1)Nc1cccc2nsnc12	25%	?	-2	1	-4%	-6%
CC(C)c1ccccc1S(=O)(=O)c1cc(N)c2ncccc2c1[N+](=O)[O-]	/	/	/	/	/	-12%
CCOC(=O)C(C)CC(C)C(=O)N1CCOCCN(C(=O)C(C)CC(C)C(=O)OCC)CCOCC1 (stereo not given)	-2%	82%	26	1	8.3µM*	8%
Cc1ccc(C(=O)C2CCN(S(=O)(=O)c3ccc(C(=O)O)cc3)CC2)cc1	0%	?	-14	-7	11%	/
Cc1ccc(-c2cnc(-c3ccncc3)o2)cc1	-49%	/	95*	33*	-14%	1%
Cc1ccc(C(=O)Nc2cccc3cccnc23)cc1C	-25%	30%	/	29*	55%	3%
COc1cc(/C=N/Nc2nncn2N)ccc1OCc1c(C)no[n+]1[O-]	1%	?	25	13*	?	5µM*
COC(=O)c1ccc2c(c1)C(C)(C)C(/C=C/c1ccc(O)cc1)=[N+]2C	-17%	5.2µM*	-26	-10	?	-14%
COc1cc2c(cc1OC)-c1cc(Nc3ccc(N(C)C)cc3)nc(=O)n1CC2	-4%	?	1	-2	?	-3%
CCCn1nnnc1COc1ccc(C(N)=O)cc1	1%	28%	-6	-5	20%	-3%
CCN(CC)C(=O)c1[nH]cnc1C(=O)N[C@@H](Cc1ccccc1)C(=O)OC(C)(C)C	-10%	?	-1	-2	0%	?
O=[N+]([O-])c1ccc(N/N=C\c2cccnc2)nc1	4%	19%	7	6	84%	3%
CCN(CC)c1ccc(/C=N/N2CCOCC2)cc1	-7%	?	52*	53*	111%	10%
C/C(=N\NC(=O)c1ccc2c(c1)OCO2)c1ccc(NC(=O)CCCC(=O)O)cc1	-5%	37%	57*	34*	37%	-4%
SMILES	NS1 function inh	Pf growth 96h	Shiga inhibitor	Cycloheximide cs	Pf growth 48h	Giardia FBPA inh
O=C(Nc1cccc(Cl)c1)Nc1ccc2nccnc2c1	0%	?	55*	31*	-7%	-8%
COc1ccccc1C(=O)N(Cc1ccccc1)c1ccc(C)cc1	-12%	?	-27	18	?	/
CN(C)CCn1c(=O)n(-c2cccc(Cl)c2)c(=O)c2c3c(sc21)CCCCC3	-3%	?	-10	-3	13µM*	3%
CCOC(=O)CSc1ccc(S(=O)(=O)N2CCC(C)CC2)cc1[N+](=O)[O-]	-6%	274%	-17	-3	-6%	3%
Cn1c(=O)c(C(=O)Nc2ccccn2)c(O)c2ccccc21	-33%	10µM*	44*	33*	151%	-3%
Cc1ccc(NC2=C/C(=N\S(=O)(=O)c3cccs3)c3ccccc3C2=O)c(C)c1	3%	0.033µM*	7	13*	0.093µM*	?
CC(C)[C@H](NC(=O)c1ccccc1Cl)C(=O)OCc1cc(=O)n2cc(Br)ccc2n1	-13%	65%	-3	19	20%	3%
Cc1cc(C)n(CCC(=O)N2CCN(S(=O)(=O)c3ccccc3)CC2)n1	1%	2%	-12	-4	9%	2%
CN1CCN(C(=O)/C(=C/c2cn(S(=O)(=O)N(C)C)c3ccccc23)NC(=O)c2ccccc2)CC1	0%	12µM*	-11	-3	?	-7%
CC(=O)Nc1ccc2oc(-c3ccccc3)nc2c1	/	-16%	93*	41*	i	-2%
Cc1nn(-c2ccccc2)c(N)c1N=Nc1ccc(Cl)cc1	-9%	166%	102*	29*	169%	-2%
CCCNC(=O)CN1C(=O)NC(c2ccccc2)(c2ccccc2)C1=O	1%	13%	-10	-5	11%	6%
COc1ccc2oc(-c3ccccc3[N+](=O)[O-])cc(=O)c2c1	-6%	38%	81*	41*	?	0%
O=C(NCCCCC(NC(=O)c1ccc([N+](=O)[O-])cc1)C(=O)O)c1ccc([N+](=O)[O-])cc1 (stereo not given)	3%	1%	-3	-3	/	0%
O=C(COc1ccc2c(c1)C(=O)CC1(CCCCC1)O2)NCc1ccccn1	-15%	?	-14	-3	?	2%
CCCc1cc(C(=O)Nc2ccccc2SC)no1	-41%	?	88*	62*	109%	0%
COc1cc(C(=O)Nc2ccc(C(C)=O)cc2)c(Br)c(OC)c1OC	12%	82%	70*	42*	60%	-3%
CCOC(=O)Nc1ccc2c(c1)N(C(=O)N1CCN(C)CC1)c1ccccc1CC2	2%	0%	-4	6	12µM*	5%
N#Cc1ccccc1NC(=O)CSc1nccn1CCc1ccccc1	-14%	-22%	78*	37*	47%	-11%
CCCCOC(=O)c1ccc(NC(=O)COC(=O)c2ccc3ncsc3c2)cc1	/	72%	/	/	-22%	/
CN(C)C(=O)c1cc(C(=O)Cc2ccccc2)c[nH]1	-3%	32%	10	8	-1%[0.00184 µM]	11%
